Measured values from PubChem BioAssay AID624330 (Southern Research Specialized Biocontainment Screening …, 2012).
The campaign covered roughly 340,000 compounds. About 2,100 (0.62%) were called active.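 Rule for the calls: active = first-screen hits whose inhibition reached a set limit at any dose in the follow-up dose series; inconclusive = inhibition above the set first-screen limit but never retested; inactive = the rest.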 These entries were drawn from the full list. Entries with a potency or affinity are not part of this list.

target: Rac GTPase-activating protein 1 (Homo sapiens) (UniProt Q9H0H5); test: blockers of MgcRacGAP-driven Rac1 GTP hydrolysis – biochemical, ADP Hunter fluorescence, primary and confirmatory, confirmation (AID 624330); settings: MgcRacGAP-stimulated Rac1 GTP hydrolysis, at 30 µM, active compounds read high, GST-tagged Rac1 F28L mutant substrate;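 note: fluorescence reports GDP produced by GAP-driven GTP hydrolysis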
Sequence (Q9H0H5 whole entry, looked up): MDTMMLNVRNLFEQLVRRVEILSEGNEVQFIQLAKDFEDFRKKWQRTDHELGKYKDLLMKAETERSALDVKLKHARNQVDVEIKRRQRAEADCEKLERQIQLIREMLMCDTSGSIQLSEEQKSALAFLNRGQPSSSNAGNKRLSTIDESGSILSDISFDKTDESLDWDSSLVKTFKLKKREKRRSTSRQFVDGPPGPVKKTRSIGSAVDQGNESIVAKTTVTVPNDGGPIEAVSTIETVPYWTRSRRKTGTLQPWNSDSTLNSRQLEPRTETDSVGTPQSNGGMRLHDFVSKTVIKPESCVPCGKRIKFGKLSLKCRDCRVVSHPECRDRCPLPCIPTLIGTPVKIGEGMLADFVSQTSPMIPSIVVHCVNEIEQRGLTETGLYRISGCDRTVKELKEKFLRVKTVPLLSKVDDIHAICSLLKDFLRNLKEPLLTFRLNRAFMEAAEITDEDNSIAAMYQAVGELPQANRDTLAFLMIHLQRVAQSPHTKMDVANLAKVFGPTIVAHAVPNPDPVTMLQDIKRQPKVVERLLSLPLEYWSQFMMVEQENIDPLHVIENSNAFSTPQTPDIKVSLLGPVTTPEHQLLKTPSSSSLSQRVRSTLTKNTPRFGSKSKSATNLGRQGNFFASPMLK

inhibition, inactive:
CCN1C[C@@H]2[C@@H]3C(=O)N(C)C(=O)[C@@H]3[C@](Cc3ccccc3)(C(=O)OC)N2C1=NCc1ccccc1 8.57%
COc1cccc(NC(=O)COc2ncnc3sc(C)c(C)c23)c1 5.65%
CCOc1ccccc1/C=C(/NC(=O)c1ccccc1)C(=O)N(CC)CC 5.35%
CC[C@]12C(=O)N(C)C[C@H]([C@@H]3C(=O)N(C)C(=O)[C@@H]31)N2C(=O)c1ccc(F)cc1 7.98%
CNS(=O)(=O)c1cccc(C(=O)OCC(=O)C23CC4CC(CC(C4)C2)C3)c1 2.1%
O=C(COc1ccccc1[N+](=O)[O-])N/N=C/c1ccncc1 3.99%
COCc1cc(C)nc(OCC(=O)N/N=C/c2ccc(C)cc2)c1C#N 6.19%
COc1ccc(/C=N/NC(=O)COc2cccc3cccnc23)cc1OC 12%
O=C(COc1ccccc1[N+](=O)[O-])N/N=C/c1ccc(O)c([N+](=O)[O-])c1 5%
COCc1cc(C)nc(OCC(=O)N/N=C/c2ccccc2)c1C#N 5.88%
O=C(COc1cccc2cccnc12)N/N=C/c1ccccc1O 9.73%
CC(C(=O)NCC1CCCCC1)N(C)Cc1ccc(Cl)cc1 (stereo unspecified) 9.97%
NC(=O)c1ccc(NC(=O)CCc2nc3ccccc3s2)cc1 9.08%
Fc1ccccc1CN1CCN(c2ncccn2)CC1 18.2%
COc1ccccc1C(=O)N1CCN=C1SCc1cccnc1 9.35%
COc1cccc(OC)c1C(=O)N1CCN(Cc2ccncc2)CC1 17.3%
COc1ccc(CN2CCN(C(=O)c3cccnc3)CC2)cc1Br 26.4%
COc1ccccc1C(=O)N1CCN(CCc2ccccc2)CC1 5.14%
CCOc1ccccc1/C=C/c1nc2ccccc2[nH]c1=O -3.6%
CSCCC(=O)N(C)CC1CCN(CCc2cccc(C(F)(F)F)c2)CC1 -11.6%
COc1cc(OC)nc(NC(=O)NS(=O)(=O)c2ccc(OC(F)(F)F)cc2)n1 7.78%
COc1ccc2nc(SCC(=O)NC3CCCCC3C)[nH]c2c1 (stereo unspecified) 6.19%
COc1ccc(C(O)(C(C)C)C(CN2CCOCC2)c2ccc(Cl)cc2)cc1 (stereo unspecified) 3.23%
COc1ccc(-c2cnnc(N/N=C/c3ccc(O)c(OC)c3)n2)cc1 28.9%
COc1cc(/C=N/Nc2nc(C)cc(C)n2)cc(OC)c1OC 18.6%
COc1cc(/C=N/Nc2cc(C)nc(NS(=O)(=O)c3ccc(C)cc3)n2)ccc1O 23.4%
COc1ccc(-c2cnnc(N/N=C/c3ccc(O)cc3)n2)cc1 15.5%
COc1ccc(/C=N/Nc2cc(C)nc(NS(=O)(=O)c3ccc(C)cc3)n2)cc1 8.72%
Oc1ccc(/C=N/NC2=NCCCCC2)cc1 14.8%
COc1cc(/C=N/Nc2nc(C)cc(C)n2)ccc1OC(=O)c1ccco1 12.7%
Oc1ccccc1/C=N/NC1=NCCCCC1 -4.7%
CC(=O)NCc1nc2ccccc2n1Cc1ccccc1F 2.14%
Cc1cccc(C(=O)OCC(=O)NC2CCCCCCC2)c1 -0.77%
Cc1cc(C)c(C#N)c(SCc2nc3ccccc3[nH]2)n1 11.2%
CCN(C(=O)c1ccccc1)c1ccc([N+](=O)[O-])cc1 6.29%
C=CCn1c(N)cc(=O)nc1SCC(=O)Nc1ccc2ccccc2c1 6.15%
NC1=NC(c2ccccc2)CC(=O)N1 (stereo unspecified) 0.78%
COc1ccc(OC)c(CN2CCN(CC(=O)Nc3ccccc3C(=O)NC3CC3)CC2)c1 3.43%
Cc1ccc(-n2c(CNc3cccc(Cl)c3)n[nH]c2=S)cc1 -10.3%
CCN(CC)S(=O)(=O)c1cccc(C(=O)NCC2CCCO2)c1 (stereo unspecified) -3.29%
S=C(c1ccc(-c2ccccc2Cl)o1)N1CCOCC1 10.6%
CCNc1nc(NCC)nc(N/N=C/c2ccccc2)n1 5.89%
CCNc1nc(NCC)nc(N/N=C/c2ccc(Br)cc2)n1 4.59%
COc1cc(/C=N/Nc2nnc3c(n2)[nH]c2ccccc23)ccc1O 9.92%
COc1ccc(/C=N/NC2=NCCCCC2)cc1 -0.36%
COc1cc(/C=N\Nc2nc(-c3ccc(C)cc3)c(NC(C)=O)s2)ccc1O 17.7%
Cc1ccc(/C=N/Nc2nc(C)cc(C)n2)cc1 6.97%
Cc1cc(C)nc(N/N=C/c2ccc(Cl)cc2)n1 7.83%
COc1ccccc1/C=N/NC1=NCCCCC1 4.83%
CS(=O)(=O)N(CC(=O)N1CCCC1)c1cc(Cl)ccc1Cl 8.42%
Cc1ccc(S(=O)(=O)NCC(c2ccco2)N2CCc3ccccc3C2)cc1 (stereo unspecified) 2.71%
Cc1c(N(C)S(=O)(=O)c2ccc(Cl)c(C(=O)NCC3CCCO3)c2)c(=O)n(-c2ccccc2)n1C (stereo unspecified) 1.31%
O=C(Nc1nnc(C2CC2)s1)C1CCCCC1 3.57%
CCOc1ccc(CCNC(=O)COC(=O)c2ccc(OC(C)C)cc2)cc1OCC -0.74%
CCOc1ccccc1CN1CCC(N2CCC(C(=O)NC3CC3)CC2)CC1 9.11%
CCOc1ccccc1CN1CCC(O)CC1 15.6%
CCOc1ccc(C(=O)NCCC(=O)NCCCC(=O)O)cc1 -5.31%
O=C(CCS(=O)(=O)c1ccc(Cl)cc1)Nc1nnc(-c2ccco2)o1 3.12%
COc1cccc(CNCc2ccccc2OC)c1 22.3%
COc1cccc(CNCCO)c1OCc1ccc(Cl)cc1 9.58%
COc1ccc(CNCCc2ccc([N+](=O)[O-])cc2)c(OC)c1OC 25.1%
COc1ccc(CNCc2ccc(C(F)(F)F)cc2)cc1OC 2.76%
COc1ccccc1CNC(=O)CCSCc1cccc(Cl)c1 -0.5%
COc1ccccc1CNCc1cc(Br)ccc1OC 23.1%
COc1ccc(NC(=O)NCCc2cccc(Cl)c2)cc1OC 11.4%
COc1ccc(CCNC(=O)Cc2cccc(C(F)(F)F)c2)cc1OC 8.81%
